Measurements: PubChem BioAssay (EPA / NIEHS)
Values joined by “and” are separate entries in the source; they are usually repeats but may differ in a detail not shown here. Equal entries are not always repeated. More than one record can exist for a structure, and the calls need not agree. Active and inactive are the calls of the source. How the source made its calls: active means hit-call score of the fitted dose curve at least 0.9, where 1 is the maximum; inactive means score below 0.9.

Legend:
[1] = molecular target: Transcription factor E2F1 (Homo sapiens) (UniProt Q01094); experiment: ATG_E2F_CIS: Attagene CIS-FACTORIAL HepG2 Assay for human E2F Transcription Factor 1 (AID 2282935); details: HepG2 Attagene cis-reporter, E2F reporter RNA transcripts; actives raise or lower the signal
Sequence of Transcription factor E2F1 (Homo sapiens) (Q01094 whole entry, looked up): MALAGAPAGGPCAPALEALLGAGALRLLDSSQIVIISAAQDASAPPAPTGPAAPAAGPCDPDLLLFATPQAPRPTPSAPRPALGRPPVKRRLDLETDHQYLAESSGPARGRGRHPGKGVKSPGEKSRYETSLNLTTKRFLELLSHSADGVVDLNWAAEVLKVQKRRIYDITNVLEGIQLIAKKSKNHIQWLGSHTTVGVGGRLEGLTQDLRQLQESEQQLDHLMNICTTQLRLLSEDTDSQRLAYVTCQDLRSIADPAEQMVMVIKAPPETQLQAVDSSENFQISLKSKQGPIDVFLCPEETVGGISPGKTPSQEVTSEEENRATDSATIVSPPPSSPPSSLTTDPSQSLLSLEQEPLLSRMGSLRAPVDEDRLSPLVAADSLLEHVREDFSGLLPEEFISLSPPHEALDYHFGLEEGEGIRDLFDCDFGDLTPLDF
Method in brief: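 Total RNA from 24 h-treated, reporter-transfected HepG2 cells undergoes DNase I treatment, oligo(dT) reverse transcription, PCR and 6-FAM primer extension before capillary electrophoresis.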

[2] = ATG_E_Box_CIS: Attagene CIS-FACTORIAL HepG2 Assay for human Enhancer Box (E-box) (AID 2282936); details: HepG2 E-box cis-reporter transcription, actives raise or lower the signal
Method in brief: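 DMSO served as negative control and baseline for bidirectional fitting. Human hepatoma HepG2 cells, transiently transfected with cis-reporter constructs, were dosed 24 h; reporter mRNA read by RT-PCR and capillary electrophoresis.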

[3] = ATG_M_61_CIS: Attagene CIS-FACTORIAL HepG2 Assay for M61 Transcription Factor (Internal Marker) (AID 2282937); details: HepG2 Attagene CIS-FACTORIAL M61 internal marker reporter; actives raise or lower the signal
Method in brief: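 Multiplexed reporter mRNA assay, HepG2 human hepatoma cells, 24 h treatment. Signal: FAM-labelled, HpaI-digested RT-PCR fragments by CE. Fit: bidirectional, baseline DMSO.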

[4] = ATG_EGR_CIS: Attagene CIS-FACTORIAL HepG2 Assay for human Early Growth Response 1 (EGR1) (AID 2282938); details: HepG2 Attagene CIS-FACTORIAL EGR reporter mRNA; actives raise or lower the signal
Method in brief: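 Multiplexed cis-reporter system in human hepatoma HepG2 cells, transiently transfected. Cells are dosed for 24 h; reporter transcripts are amplified, fluorescently tagged and sized by capillary electrophoresis, with DMSO as negative control.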

[5] = ATG_M_19_CIS: Attagene CIS-FACTORIAL HepG2 Assay for M19 Transcription Factor (Internal Marker) (AID 2282939); details: HepG2 Attagene CIS-FACTORIAL M19 internal marker reporter; actives raise or lower the signal
Method in brief: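 Chemical-treated HepG2 (24 h) with MRTU constructs; reporter transcripts detected by fluorescent RT-PCR fragment analysis on capillary electrophoresis. Internal background marker, DMSO as baseline.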

[6] = ATG_ERE_CIS: Attagene CIS-FACTORIAL HepG2 Assay for Estrogen Response Element (ERE) (AID 2282940); details: HepG2 ERE cis-reporter, Attagene RNA transcript; actives raise or lower the signal
Method in brief: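 Human liver cells (HepG2) bearing transiently transfected, promoter-regulated reporter units were exposed 24 h. Reporter mRNA induction was detected by capillary electrophoresis of labelled RT-PCR products and fitted bidirectionally to DMSO.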

[7] = ATG_Ets_CIS: Attagene CIS-FACTORIAL HepG2 Assay for human Erythroblast Transformation Specific (ETS) (AID 2282941); details: HepG2 ETS cis-reporter transcription, actives raise or lower the signal
Method in brief: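 HepG2 cells transiently transfected with cis-promoter reporter transcription units were dosed for 24 h; reporter mRNA was measured by RT-PCR, 6-FAM primer extension, HpaI digestion and capillary electrophoresis, with bidirectional fitting against DMSO baseline.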

[8] = molecular target: Hepatocyte nuclear factor 3-beta (Homo sapiens) (UniProt Q9Y261); experiment: ATG_FoxA2_CIS: Attagene CIS-FACTORIAL HepG2 Assay for human Forkhead box A2 (FOXA2) (AID 2282942); details: HepG2 cis-reporter transcription factor activity, 24 h; actives raise or lower the signal
Sequence of Hepatocyte nuclear factor 3-beta (Homo sapiens) (Q9Y261 whole entry, looked up): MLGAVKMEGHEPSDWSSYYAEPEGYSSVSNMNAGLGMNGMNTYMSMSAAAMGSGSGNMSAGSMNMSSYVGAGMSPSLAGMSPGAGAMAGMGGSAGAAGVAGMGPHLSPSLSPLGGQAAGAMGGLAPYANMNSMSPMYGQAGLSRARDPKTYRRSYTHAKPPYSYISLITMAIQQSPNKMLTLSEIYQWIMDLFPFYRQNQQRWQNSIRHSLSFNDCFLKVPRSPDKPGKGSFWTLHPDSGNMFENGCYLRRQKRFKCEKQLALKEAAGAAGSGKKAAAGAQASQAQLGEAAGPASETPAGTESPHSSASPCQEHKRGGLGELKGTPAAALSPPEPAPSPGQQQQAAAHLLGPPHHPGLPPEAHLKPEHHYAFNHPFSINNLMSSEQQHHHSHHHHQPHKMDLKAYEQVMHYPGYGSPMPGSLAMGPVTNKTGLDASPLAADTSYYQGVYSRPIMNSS
Method in brief: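 Multiplexed cis-element reporter assay in transiently transfected HepG2. Twenty-four hours post-dosing, RNA was reverse-transcribed, amplified, FAM-labelled, HpaI-digested and separated by CE. Activity gain or loss relative to DMSO.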

[9] = ATG_FoxO_CIS: Attagene CIS-FACTORIAL HepG2 Assay for human Forkhead box O (FoxO) (AID 2282943); details: HepG2 Attagene cis-reporter, FoxO element, mRNA; actives raise or lower the signal
Method in brief: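 Human hepatoma HepG2 cells carry transiently introduced reporter transcription units controlled by cis promoter elements. Chemical treatment lasted 24 h, and mRNA signal was compared with DMSO.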

[10] = ATG_GATA_CIS: Attagene CIS-FACTORIAL HepG2 Assay for human GATA Binding Protein (AID 2282944); details: HepG2 GATA cis-element reporter, Attagene multiplex mRNA; actives raise or lower the signal
Method in brief: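 Transfected cis-reporter HepG2 cells were treated with chemicals for 24 hours. Total RNA was then converted to cDNA, amplified with reporter-specific primers and analysed by fluorescent capillary electrophoresis, using DMSO-treated wells as baseline.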

Measured: AC50

O=C1OC2(c3ccc(O)cc3Oc3cc(O)ccc32)c2ccccc21
not listed: [10]
inactive: all other assays above

N#CCCNCCC#N
inactive: all assays above

CC1=C(C=O)C(C)(C)CCC1
not listed: [10]
inactive: all other assays above

CCCCCCCC(=O)N(C)C
inactive: all assays above

O=C1CCCCCCCCCCCC(=O)OCCO1
not listed: [10]
inactive: all other assays above

CCC(C)(C)c1cc(O)c(C(C)(C)CC)cc1O
active: [4] 14.1 µM | [9] 10.1 µM
not listed: [10]
inactive: all other assays above

CC1(C)CC(N)CC(C)(CN)C1 (stereo unspecified)
inactive: all assays above

Nc1ccn([C@H]2CC[C@@H](CO)O2)c(=O)n1
not listed: [10]
inactive: all other assays above

CCCC1CCOC(C)S1 (stereo unspecified)
inactive: all assays above

CC(O)COCC(C)O (stereo unspecified)
inactive: all assays above

CCCCN(CCO)CCO
not listed: [10]
inactive: all other assays above

CC1=CCC(C(C)C)=CC1
not listed: [10]
inactive: all other assays above

CCCc1ccc(O)cc1
active: [6] 26.8 µM
inactive: all other assays above

C#C[C@]1(O)CC[C@H]2[C@@H]3CCc4cc(O)ccc4[C@H]3CC[C@@]21C
active: [1] 60.4 µM | [2] 41.2 µM and 29.9 µM | [7] 100 µM | [9] 180 µM and 72.5 µM and 50.9 µM
inactive: [1] | [2] | [3] | [4] | [7] | [8] | [9]

O=C(c1ccc(OCCN2CCCCC2)cc1)c1c(-c2ccc(O)cc2)sc2cc(O)ccc12
inactive: [1] | [2] | [3] | [4] | [5] | [7] | [8] | [9] | [10]
active: [2] 11.1 µM and 7.95 µM | [4] 11.1 µM and 12.6 µM and 7.51 µM | [5] 11.3 µM and 11.1 µM | [7] 13.6 µM and 17 µM

OCCN1CCOCC1
active: [6] 21.4 µM
inactive: all other assays above

CC1COC(=O)O1 (stereo unspecified)
not listed: [10]
inactive: all other assays above

CCOC(=O)CCCCCCCCC(=O)OCC
not listed: [10]
inactive: all other assays above

S=c1[nH][nH]c(=S)s1
not listed: [10]
inactive: all other assays above

CCCCOCCOCCOCCO
inactive: all assays above

CCCCCC(=O)O[C@]1(C(C)=O)CC[C@H]2[C@@H]3CCC4=CC(=O)CC[C@]4(C)[C@H]3CC[C@@]21C
inactive: all assays above

O=C(O)c1ccco1
inactive: all assays above

CCCCCCCCCCOC(=O)c1ccccc1C(=O)OCCCCCCCC
not listed: [10]
inactive: all other assays above

CC(=O)CCC(=O)O
not listed: [10]
inactive: all other assays above

CC(C)=CCCC(C)=CC(=O)O
inactive: all assays above

C=C(C)C(N)=O
not listed: [10]
inactive: all other assays above
